AC50 and outcome data for 18 compounds are collected here from PubChem BioAssay (EPA / NIEHS).

Where “and” joins values, the source holds several entries; their conditions need not be identical. Equal values may be shown once. A structure can be active in one record and inactive in another. Calls of active or inactive are those of the source. How the source made its calls: active means hit-call score of the fitted dose curve at least 0.9, where 1 is the maximum; inactive means score below 0.9.

Read-out in experiment [1]: Interferon-gamma inducible Protein 10 (IP10), CXCL10 (gene 3627)
The experiment is described as follows: BSK_hDFCGF_IP10: BioMAP Diversity Plus: hDFCGF Assay for Interferon-gamma inducible Protein 10 (IP10) Biomarker Activity (AID 2283053). The note with it: primary human foreskin fibroblasts; actives raise or lower the signal. In a few lines: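 Primary human foreskin fibroblasts exposed to chemicals for 24 h. IP-10 measured by ELISA; changes fitted bidirectionally against DMSO baseline.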

Read-out in experiment [2]: Urokinase-type plasminogen activator receptor (uPAR), PLAUR (gene 5329)
The experiment is described as follows: BSK_CASM3C_uPAR: BioMAP Diversity Plus: CASM3C Assay for Urokinase-type plasminogen activator receptor (uPAR) Biomarker Activity (AID 2283054).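 Further: cell-surface uPAR protein level quantified by ELISA.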 The settings on record: primary human coronary artery smooth muscle cells; actives raise or lower the signal.

Read-out in experiment [3]: Vascular cell adhesion molecule 1 (VCAM1), VCAM1 (gene 7412)
The experiment is described as follows: BSK_CASM3C_VCAM1: BioMAP Diversity Plus: CASM3C Assay for Vascular cell adhesion molecule 1 (VCAM1) Biomarker Activity (AID 2283055).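 Further: VCAM-1 protein level quantified by ELISA on the cells.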 The settings on record: primary human coronary artery smooth muscle cells; actives raise or lower the signal.

Read-out in experiment [4]: Collagen III, COL3A1 (gene 1281)
The experiment is described as follows: BSK_hDFCGF_CollagenIII: BioMAP Diversity Plus: hDFCGF Assay for Collagen III Biomarker Activity (AID 2283056). The note with it: primary human foreskin fibroblasts; actives raise or lower the signal. In a few lines: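 Human foreskin fibroblast primary cultures sampled 24 h after dosing; Collagen III quantified by ELISA. Signal fitted bidirectionally against DMSO baseline.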

Read-out in experiment [5]: Epidermal growth factor receptor (EGFR), EGFR (gene 1956)
The experiment is described as follows: BSK_hDFCGF_EGFR: BioMAP Diversity Plus: hDFCGF Assay for Epidermal growth factor receptor (EGFR) Biomarker Activity (AID 2283057). The note with it: primary human foreskin fibroblasts; actives raise or lower the signal. The essentials: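 Primary human foreskin fibroblasts (hDFCGF system), sampled 24 h after dosing; EGFR quantified by ELISA. Bidirectional fit relative to DMSO baseline; SRB total-protein staining in parallel cultures for cytotoxicity.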

Read-out in experiment [6]: Interleukin-8 (IL8), CXCL8 (gene 3576)
The experiment is described as follows: BSK_hDFCGF_IL8: BioMAP Diversity Plus: hDFCGF Assay for Interleukin-8 (IL8) Biomarker Activity (AID 2283058). The settings on record: primary human foreskin fibroblasts; actives raise or lower the signal. In a few lines:
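Primary human foreskin fibroblasts (hDFCGF system) dosed with chemical; IL-8 measured by ELISA 24 hours later. Bidirectional curve fitting relative to DMSO baseline; cytotoxicity tracked in parallel cultures by SRB total protein staining.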

Experiment [7] is described as follows: BSK_hDFCGF_Proliferation: Cell Proliferation Assessment in the BioMAP Diversity Plus: hDFCGF Assay (AID 2283059).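 Further: curves fitted for both rise and fall of signal versus DMSO baseline.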 The note with it: primary human foreskin fibroblasts. In a few lines: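 Total protein read at 560 nm after 0.1% SRB staining of TCA-fixed human skin fibroblasts, […]. Activity is fitted in both directions relative to DMSO as baseline.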

Read-out in experiment [8]: Macrophage colony-stimulating factor (MCSF), CSF1 (gene 1435)
As to the kind of experiment: BSK_hDFCGF_MCSF: BioMAP Diversity Plus: hDFCGF Assay for Macrophage colony-stimulating factor (MCSF) Biomarker Activity (AID 2283060). The note with it: primary human foreskin fibroblasts; actives raise or lower the signal. In a few lines:
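Human foreskin fibroblast primary cultures; M-CSF measured by ELISA 24 hours after chemical dosing. Bidirectional fitting relative to DMSO, with overt cytotoxicity tracked by parallel SRB total-protein staining (0.1% SRB, 10% TCA fixation, 560 nm).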

Experiment [9] in a line: BSK_hDFCGF_SRB: Viability Assessment in the BioMAP Diversity Plus: hDFCGF Assay (AID 2283061).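 Further: cells exposed to compound for 24 h before the read.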 The note with it: primary human foreskin fibroblasts. The essentials: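 Human foreskin fibroblasts in 96-well plates were treated 24 h. Total protein was measured by 0.1% SRB staining after 10% TCA fixation, read at 560 nm. Data were fitted bidirectionally against DMSO.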
Read-out in experiment [10]: TIMP metallopeptidase inhibitor 1 (TIMP1), TIMP1 (gene 7076)
As to the kind of experiment: BSK_hDFCGF_TIMP1: BioMAP Diversity Plus: hDFCGF Assay for TIMP metallopeptidase inhibitor 1 (TIMP1) Biomarker Activity (AID 2283062). The note with it: primary human foreskin fibroblasts; actives raise or lower the signal. The essentials: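 Human foreskin fibroblast primary cultures dosed for 24 h; secreted/surface TIMP-1 quantified by ELISA. Bidirectional curve fitting against DMSO baseline; cytotoxicity tracked in parallel cultures by SRB total-protein staining.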

Usually AC50 stands for the concentration at which the activity in the assay is half-maximal. For the compound `Nc1ccc(N)c(Cl)c1`, the AC50 is 16 µM (active) and 20.2 µM (active) in experiment [1]; 27.2 µM (active) and 11.1 µM (active) in experiment [3]; 28.4 µM (active) in experiment [4]; 21.4 µM (active) in experiment [5]; 9.65 µM (active) in experiment [7]; 14.9 µM (active) and 16.5 µM (active) in experiment [8]. In addition, the AC50 in experiment [9] was 32.3 µM (active) and 32.1 µM (active); in [10] it was 34.2 µM (active). For the same compound, the result in experiment [2], in experiment [4], in experiment [5], in experiment [6] and in [10] was inactive.

Regarding `C/C=C\C/C=C/CCCCCCCCOC(C)=O`, the AC50 in experiment [1] is 34.3 µM (active); in experiment [2] it was 32.7 µM (active); in [3], 23.3 µM (active); in experiment [4] it was 20 µM (active); in experiment [7] it was 29.7 µM (active); in [8], 29.9 µM (active). In addition, the AC50 in experiment [9] is 31.7 µM (active); in experiment [10], 30.4 µM (active). For the same compound, the result in experiment [5] and in experiment [6] was inactive.

In the case of `CCO[Si](C)(OCC)OCC`, the result in experiment [1], in experiment [2], in experiment [3], in experiment [4], in experiment [5] and in experiment [6] was inactive. Moreover, the result in [7], in experiment [8], in experiment [9] and in [10] was inactive.

Take `O=Nc1ccc(O)cc1`: the outcome in [1], in [2], in [3], in [4], in experiment [5] and in experiment [6] was inactive. Besides, the outcome in experiment [7], in [8], in [9] and in experiment [10] was inactive.

For `O=C1CCCN1CCO`, the outcome in [1], in experiment [2], in experiment [3], in experiment [4], in experiment [5] and in experiment [6] was inactive. Further, the outcome in [7], in [8], in experiment [9] and in experiment [10] was inactive.

As for `CCCCNc1ccc(NCCCC)c2c1C(=O)c1ccccc1C2=O`, the result in [1], in experiment [2], in experiment [3], in experiment [5], in experiment [6] and in experiment [7] was inactive. In addition, the result in experiment [8], in [9] and in [10] was inactive. In [4], the half-maximal activity concentration (AC50) was 3.46 µM (active).

With `CCCCC(CC)COCC1CO1` (stereo not drawn), the result in [1], in experiment [2], in [3], in experiment [4], in [5] and in experiment [6] was inactive. Moreover, the outcome in [7], in [8], in experiment [9] and in experiment [10] was inactive.

Regarding `O=C(Nc1ccccc1SSc1ccccc1NC(=O)c1ccccc1)c1ccccc1`, the outcome in [1], in experiment [4], in [5], in experiment [6], in experiment [7] and in [8] was inactive. Also, the outcome in experiment [9] and in [10] was inactive. Besides, the concentration at half-maximal activity (AC50) in [2] is 5.17 µM (active); in experiment [3], 5.16 µM (active).

Regarding `c1ccc(-c2ccccn2)nc1`, the result in experiment [1], in [2], in experiment [3], in experiment [4], in experiment [5] and in [6] was inactive. The outcome in experiment [7], in experiment [8], in [9] and in [10] was inactive.

For `CC(C)(c1cc(Br)c(OCCO)c(Br)c1)c1cc(Br)c(OCCO)c(Br)c1`, the AC50 is 23.3 µM (active) in experiment [1]; 6.14 µM (active) in [3]; 4.6 µM (active) in [4]; 4.47 µM (active) in experiment [7]; 8.17 µM (active) in experiment [8]; 16.2 µM (active) in experiment [9]. In experiment [10], the concentration at half-maximal activity (AC50) is 25.4 µM (active). Also, the result in experiment [2], in experiment [5] and in experiment [6] was inactive.

On to `CCOc1nc(F)cc2nc(S(=O)(=O)Nc3c(Cl)cccc3C(=O)OC)nn12`, for which the outcome in experiment [1], in [2], in experiment [3], in [4], in experiment [5] and in experiment [6] was inactive. Besides, the outcome in experiment [7], in [8], in experiment [9] and in experiment [10] was inactive.

Turning to `C=CC=CC=CCCCCC`, the outcome in experiment [1], in experiment [2], in [5], in experiment [6], in experiment [8] and in [9] was inactive. Moreover, the result in [10] was inactive. Also, the AC50 in [3] is 5 µM (active); in experiment [4], 7.41 µM (active); in experiment [7] it was 7.28 µM (active).

For `O=C(c1ccc(O)cc1)c1ccc(O)cc1O`, the result in [1], in experiment [2], in [3], in experiment [4], in [5] and in experiment [6] was inactive. For the same compound, the outcome in experiment [7], in experiment [8], in experiment [9] and in experiment [10] was inactive. Moreover, in [3], the half-maximal activity concentration (AC50) is 5.81 µM (active).

Regarding `c1ccc2c(c1)ccc1ncccc12`, the result in [1], in experiment [2], in experiment [3], in experiment [4], in experiment [5] and in [6] was inactive. For the same compound, the outcome in [8], in [9] and in experiment [10] was inactive. Also, the AC50 in experiment [7] is 20 µM (active).

Take `CO[Si](OC)(OC)c1ccccc1`: the outcome in experiment [1], in experiment [2], in experiment [3], in experiment [4], in experiment [5] and in experiment [6] was inactive. In addition, the outcome in experiment [7], in experiment [8], in experiment [9] and in experiment [10] was inactive.

In the case of `COCc1c(C(C)C)nc(C(C)C)c(/C=C/[C@@H](O)C[C@@H](O)CC(=O)O)c1-c1ccc(F)cc1`, the result in experiment [1], in experiment [2], in experiment [3], in experiment [4], in [5] and in experiment [8] was inactive. Besides, in experiment [10], the result was inactive. In addition, the AC50 in experiment [7] is 0.0803 µM (active); in experiment [9], 0.32 µM (active).

For the compound `CCCCCCCCCCCCCCCC[N+](C)(C)CC`, the AC50 is 2.84 µM (active) in experiment [1]; 3.16 µM (active) in experiment [2]; 4.21 µM (active) in [3]; 0.447 µM (active) in experiment [4]; 12.4 µM (active) in [6]; 0.484 µM (active) in experiment [7]. The figures for the AC50 in experiment [8], in experiment [9] and in experiment [10] were 1.49 µM (active), 1.28 µM (active) and 1.89 µM (active), respectively. Besides, the outcome in experiment [5] was inactive.

For the compound `CCCCCCCCc1ccc(Nc2ccc(CCCCCCCC)cc2)cc1`, the result in experiment [1], in experiment [2], in [3], in experiment [4], in experiment [5] and in experiment [6] was inactive. The result in experiment [7], in experiment [8], in experiment [9] and in experiment [10] was inactive.
